VCAM1 pot: potentiators of TNFa-induced VCAM1 expression, primary screen, imaging, HUVEC, TNFa stimulus, immunofluorescence; AID 808, 2007; HUVEC TNFa-stimulated VCAM-1 immunofluorescence, high-content imaging; scaled per plate to unstimulated/TNFa-only wells; activation, % at 2 µM; 93,000 tested, 0.19% active;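 active = activation above the screen mean plus 3 SD, with well images confirming the hit on visual review, cut at about 28% in these data, passing the limit was not always enough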;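 note: signal is the number of cytoplasmic VCAM-1 stained grains per positive cell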
Calls only; 0 = inactive. A selection follows.

SMILES	VCAM1 pot
CCC/C(=N/NC(=O)c1csc(C)c1C)c1ccc(Cl)s1	0
CC(C)NC(=O)c1ccccc1NC(=O)CCc1ccccc1	0
Cc1cccc(OCCCCCn2ccnc2)c1	0
CC(C)Oc1cc(NC(=O)CSCC(=O)Nc2cccc(C(F)(F)F)c2)c(Cl)cc1Cl	0
COC(=O)c1ccccc1NC(=O)c1cc(-c2ccc(OC)c(OC)c2)on1	0
CC(NC(=O)c1ccco1)C(c1cccs1)N1CCOCC1 (stereo not given)	0
CC(C)Oc1ccc(C2C(C(=O)c3ccco3)=C(O)C(=O)N2CCCN(C)C)cc1 (stereo not given)	0
CCCOC(=O)C1C2C=C[C@]3(CN(CCc4ccccc4)C(=O)[C@H]13)O2 (stereo not given in full)	0
O=C(CC(=O)NN=C1CCCC1)NCCc1ccccc1	0
CC1=CN2C(=NC(=O)CC2(C)C(=O)N(CC(=O)NC2CCCC2)c2ccccc2C)C=C1 (stereo not given)	0
CCOC(=O)CNC(=O)CSc1nnc(Cn2cnc3ccccc32)n1C	0
O=C(CSc1nnc(COc2ccccc2)n1Cc1ccco1)Nc1ccc2c(c1)OCCO2	0
CCc1cccc(CC)c1NC(=O)C1SC(=Nc2ccccc2C)C(c2nc3ccccc3s2)=C1N (stereo not given)	0
CCNC(=O)/N=C1/NC(=O)C(C(C)C)O1 (stereo not given)	0
Cc1occc1C(=O)NNC(=O)NC12CC3CC(CC(C3)C1)C2	0
O=C(NCc1cccs1)C1CCCN1S(=O)(=O)c1ccccc1F (stereo not given)	0
Cn1cnnc1SCCNS(=O)(=O)c1ccccc1	0
CCCC1(C(=O)OCC)NC(c2ccc(OC)cc2OC)C2C(=O)N(c3ccc4c(c3)OCCO4)C(=O)C21 (stereo not given)	0
Cc1ccc(OCc2nnc(SCC(=O)N3CCOCC3)n2C)cc1	0
Cc1cccc(-c2noc(CCc3ccccc3)n2)c1	0
CCOC(=O)C(CCCOc1ccc(C(C)CC)cc1)C(=O)OCC (stereo not given)	0
Nc1nonc1-n1nnc(C(=O)O)c1-c1cccs1	0
CCOC(=O)c1ccc(NC(=O)COc2cc(=O)n(CC)c3ccccc23)cc1	0
Cc1ccc(Cl)cc1NC(=O)CC(O)(C(F)(F)F)C(F)(F)F	0
COc1cccc(/C=N/NC(=O)CC(=O)NCCc2ccc(OC)c(OC)c2)c1	0
SMILES	VCAM1 pot
Cc1cccc(N2CCN(C(=O)NCc3ccc(Cl)cc3)CC2)c1	0
CCC(CC)C(=O)c1c[nH]c(C(=O)NCC2CCCO2)c1 (stereo not given)	0
COc1cccc(C2=NOC(C(=O)Nc3ccccc3SC)C2)c1 (stereo not given)	0
O=C(CN1C(=O)C2CC=CCC2C1=O)NCC1COc2ccccc2O1 (stereo not given)	0
Cc1ccc(C)n1NC(=O)c1cccc(Cl)c1	0
CC(C)(C)S(=O)c1cccs1 (stereo not given)	0
CC(C)(C)C(=O)NC(NC(=S)Nc1sc2c(c1C#N)CCCC2)C(Cl)(Cl)Cl (stereo not given)	0
CCOc1ccccc1Nc1nnc(SCC(=O)N2CCCC2)s1	0
CC(C)(C)NS(=O)(=O)c1ccc(NC(=O)C(Sc2ccccc2)c2ccccc2)cc1 (stereo not given)	0
Cc1cc(C)c(C#N)c(=N)o1	0
O=C(Cc1ccc(Cl)cc1)Nc1ccccc1CO	0
COc1cccc(-c2nnc(SCCC(=O)O)n2C)c1	0
CCOC(=O)c1ccc(NC(=O)C(C)N2C(=O)c3ccccc3C2=O)cc1 (stereo not given)	0
COc1cccc(NC(C)C(=O)N2CC(C)OC(C)C2)c1 (stereo not given)	0
N#Cc1nc(-c2ccc(OCc3ccccc3)cc2)oc1N1CCOCC1	0
CCCCNC(=O)CSc1nc2ccccc2c(=O)n1Cc1ccc2c(c1)OCO2	0
COc1cccc(Nc2nc(=O)[nH]nc2C)c1	0
Cc1cc(C)c(OCC(=O)Nc2cccc(O)c2)cc1C	0
Cc1cc(NC(=O)CSc2nc3ccccc3c(=O)n2C2CCCC2)no1	0
COc1nc(C)nc2c1ccc1ccccc12	0
Cc1nc(-c2cccc(-c3noc(C)n3)c2)no1	0
CCOC(=O)C1CCCN(Cc2sccc2C)C1 (stereo not given)	0
CCOCC(=O)Nc1nnc(C2CCCCC2)s1	0
COc1cccc2c(=O)n(CC(=O)Nc3ccccc3F)ccc12	0
CC1=[N+]([O-])C(C)(C)C(C)N(O)C1=O (stereo not given)	0
C=CCn1c(SCc2ccccc2C#N)nnc1-c1ccccc1O	0
C#CC1(O)CC(C)NCC1(C)CCC#N (stereo not given)	0
CSc1nc(C)cc(OCC(=O)n2nc(C)cc2C)n1	0
O=C(NC1CCCCC1)C1CCCN1S(=O)(=O)c1cccc2nsnc12 (stereo not given)	0
CCOC(=O)CNC(=O)CNC(=O)Cn1ccc2ccccc2c1=O	0

Screens (PubChem BioAssay)
